This is a sample that favours compounds with a hit; in the whole collection about 4% have one here.
ERAP1 inh – human ERAP1 aminopeptidase inhibitors, primary screen, biochemical, single point, plate reader; hit rate 0.15% among 340,000; inhibition, % at 10.7 µM; AID 652197, 2013; Endoplasmic reticulum aminopeptidase 1 (Homo sapiens), Q9NZ08; recombinant ERAP1, Leu-AMC fluorescence, 60 min;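 active means mean replicate inhibition of at least 30%, or all replicates individually reaching that 30% level; inactive means mean below 30% and not every replicate reaching it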
DENV2 CPE – inhibitors of DENV2 cytopathic effect, primary screen, cell-based, plate reader, single concentration; DENV2-infected cells, cytopathic effect rescue; CPE inhibition, % at 9.99 µM; hit rate 1.7% among 350,000; AID 651640, 2012; in the data active means CPE inhibition above about 20%, passing the limit was not always enough; inconclusive means no clear call, values can overlap the other calls; tested in BHK-21 cells
RAD52 inh – RAD52 DNA annealing inhibitors, primary screen, biochemical, FRET, single point, set 2 | hit rate 0.46% among 360,000 | recombinant RAD52 DNA annealing, FRET fluorescence | inhibition, % at 18.7 µM | DNA repair protein RAD52 homolog (Homo sapiens), P43351;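 active means every replicate showing at least 50% inhibition; inconclusive means mean inhibition at least 50% but not in every replicate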
AF4-AF9 inh – inhibitors of AF4 peptide binding to AF9, primary screen, biochemical, AlphaScreen, biotin-AF4 peptide, FLAG-AF9, single point | hit rate 0.47% among 350,000 | AID 651704, 2012 | inhibition, % at 10 µM;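 active means every replicate reaching a set inhibition limit, whatever the replicate mean, cut at about 25% in these data; inconclusive means mean inhibition reaches that limit but some replicates miss it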
Target sequence (P42568 whole entry, looked up): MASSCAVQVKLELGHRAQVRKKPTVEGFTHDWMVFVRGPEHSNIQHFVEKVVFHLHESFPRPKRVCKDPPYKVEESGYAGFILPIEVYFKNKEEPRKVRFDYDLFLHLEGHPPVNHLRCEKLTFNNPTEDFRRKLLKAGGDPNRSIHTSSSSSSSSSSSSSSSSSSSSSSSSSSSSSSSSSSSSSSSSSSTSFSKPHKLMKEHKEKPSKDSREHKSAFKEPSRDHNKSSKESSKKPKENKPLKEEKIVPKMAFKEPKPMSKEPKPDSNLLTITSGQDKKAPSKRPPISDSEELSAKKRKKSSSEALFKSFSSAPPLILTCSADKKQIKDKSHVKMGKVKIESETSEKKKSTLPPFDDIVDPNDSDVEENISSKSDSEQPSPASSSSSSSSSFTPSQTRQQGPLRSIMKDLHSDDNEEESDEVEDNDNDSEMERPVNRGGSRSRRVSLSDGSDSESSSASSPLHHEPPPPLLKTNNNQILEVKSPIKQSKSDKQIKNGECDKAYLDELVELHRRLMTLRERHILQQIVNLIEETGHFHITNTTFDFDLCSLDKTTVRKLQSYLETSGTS
FGF22 binding-1 – binders of human FGF22 protein, primary screen, FGF22 synaptogenesis inhibitor project, biophysical, thermal shift, single point; recombinant FGF22 thermal shift, SYPRO orange fluorescence; percent of sucrose octasulfate shift, DMSO zero; hit rate 1.5% among 340,000; activity (Tm shift, normalised), % at 9.99 µM; AID 651658, 2012; Fibroblast growth factor 22 (Homo sapiens), Q9HCT0;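 active means mean Tm shift, scaled 0 neutral to 100 positive control, at about 1.3% or above, every replicate too, limit read from the data; inconclusive means no clear call, values can overlap the other calls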
FGF22 binding-2 – binders of human FGF22 protein, dose response, FGF22 synaptogenesis inhibitor project, biophysical, thermal shift, cherry-pick retest; hit rate 2% among 1,000; recombinant FGF22 thermal shift, SYPRO orange fluorescence; shares compounds with FGF22 binding-1; thermal shift activity, °C (ΔTm) at 38 µM;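 active means fitted rise in melting shift crosses a set limit at or below the top valid dose tested; inconclusive means flat fit at mid-level activity, or a poor quality fit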
TSA no protein – compound-only thermal shift signal without protein, dose response, artefact control for FGF22 binder project, biochemical, cherry-picked samples, RT-PCR instrument; shares compounds with FGF22 binding-1; compound-only SYPRO orange thermal shift counter-screen, no protein; AC50, µM (top dose mostly 38 µM); hit rate 2% among 1,000; AID 743019, 2013;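 active means rising signal whose fitted curve reaches the 0.54 level within the top valid dose, showing a melting point, actives reach about 13 µM in these data; inactive means the rest, including activity in the opposite direction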; further: value is where the raw curve crosses a fixed level and not half-maximal
Alpha interfer – AlphaScreen signal interference counter-screen, dose response, artefact control, biochemical, cherry-picked samples, luminescence | shares compounds with AF4-AF9 inh | AC50, µM (titrated, usually from 12 µM) | hit rate 45% among 530 | AID 720494, 2013; cut-off not given, nearly all actives have AC50 up to about 14 µM
DNA binder FP – DNA-binding compounds via dye displacement, dose response, artefact control for RAD52 inhibitor project, biochemical, fluorescence polarization, cherry-pick; shares compounds with RAD52 inh; Salmon sperm DNA/acridine orange FP displacement; AC50, µM; hit rate 8% among 1,000; AID 652128, 2013;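 active means fitted half-maximal concentration for signal loss at or below twice the highest dose tested, in every separate run, actives reach about 64 µM in these data; inconclusive means runs disagree, or flat partial signal loss, or poor fit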
Hits are given with their value; . = inactive; ? = inconclusive; / = no result given.

SMILES	ERAP1 inh	DENV2 CPE	RAD52 inh	AF4-AF9 inh	FGF22 binding-1	others
CC(C)C1CC(CCNCc2ccc(N(C)C)cc2)(c2ccccc2)CCO1 (stereo not drawn)	.	.	.	39	.	Alpha interfer=8.6µM
OC1CC2CCC(C1)N2CCCN1c2ccccc2Sc2ccc(Cl)cc21 (stereo not drawn)	.	.	90.5	.	.	DNA binder FP=.
O=C(COC(=O)c1cc2c(s1)CCCCC2)NC1CCS(=O)(=O)C1 (stereo not drawn)	.	.	.	.	.
CCS(=O)(=O)NCC[C@H]1CC[C@H](NC(=O)Cc2ccccn2)[C@H](CO)O1	.	.	.	.	.
C[C@@H]1CN([C@@H](C)CO)C(=O)c2cc(NC(=O)Nc3cccc4ccccc34)ccc2O[C@@H]1CN(C)S(=O)(=O)c1cn(C)cn1	.	.	.	.	.
Oc1c(CN2CCOCC2)cc(CN2CCOCC2)c(O)c1O	.	.	61	.	1.4	FGF22 binding-2=.;TSA no protein=.;DNA binder FP=.
COc1ccccc1NC(=O)COC(=O)CN1C(=O)C(=O)c2ccccc21	.	.	.	.	.
O=C(O)c1ccc(NC(=O)c2cccc(S(=O)(=O)Nc3ccc(C(=O)O)cc3)c2)cc1	.	.	.	.	2.1	FGF22 binding-2=.;TSA no protein=.
O=C(NCCNC(=O)c1ccccc1)c1ccccc1	.	.	52.5	.	.	DNA binder FP=.
CCOc1ccc(NC(=O)c2ccc(N3CC4CC(C3)c3cccc(=O)n3C4)c(NC(=O)c3ccncc3)c2)cc1 (stereo not drawn)	.	.	.	.	.
C[C@@H]1CN([C@H](C)CO)S(=O)(=O)c2ccc(C3=CCCC3)cc2O[C@@H]1CN(C)C(=O)Nc1ccc2c(c1)OCO2	.	.	.	.	1.2	FGF22 binding-2=.;TSA no protein=.
CCNC(=O)Nc1ccc2c(c1)C(=O)N(C)[C@H]1CC[C@@H](CC(=O)NCCN3CCCC3)O[C@H]1CO2	/	.	/	/	.
CCOC(=O)c1sc(=NC(=O)c2ccc(OC(C)C)cc2)n(C)c1C	.	.	.	.	.
C[C@@H]1CN([C@H](C)CO)C(=O)Cc2cc(NS(=O)(=O)c3cccs3)ccc2O[C@H]1CN(C)CC1CC1	.	.	.	.	.
C[C@@H]1CN([C@H](C)CO)C(=O)c2cc(NS(=O)(=O)c3ccc(F)cc3)ccc2O[C@@H](C)CCCCO[C@@H]1CN(C)C(=O)NC1CCCCC1	.	.	.	.	.
Cc1c(CCOC(=O)c2ccc(Cl)cc2Cl)sc[n+]1CC(=O)c1ccc(Br)cc1	.	.	.	.	.	DNA binder FP=.
COc1cccc(-c2cnc3c(NC(C)=O)cc(-c4cccc(C(=O)NCCN(C)C)c4)cn23)c1	.	.	100	?	.	DNA binder FP=.
NC(=S)c1ncc(C(F)(F)F)cc1Cl	/	.	.	.	.
CO[C@H]1CN(C)C(=O)c2ccc(NC(=O)Nc3cc(F)ccc3F)cc2OC[C@H](C)N(C(=O)c2ccccn2)C[C@@H]1C	.	.	.	.	.
C[C@@H]1CN([C@@H](C)CO)C(=O)Cc2cc(NC(=O)CCC(F)(F)F)ccc2O[C@H]1CN(C)S(=O)(=O)c1ccc(F)cc1	.	.	.	.	.
Cc1cccc2c1-c1sc(C(=O)NCCCN3CCC(C)CC3)cc1CO2	.	.	61.0	.	.	DNA binder FP=.
O=C(N/N=C/c1cc(Cl)cc([N+](=O)[O-])c1O)c1cccc(S(=O)(=O)N2CCOCC2)c1	.	.	.	36	.	Alpha interfer=12µM
Fc1cccc(CN2C[C@@H]3N[C@H](C2)C3c2ccc(-c3cncnc3)cc2)c1 (stereo partly drawn)	.	?	.	.	/
CCOc1cc(C(=O)NCc2ccccc2)ccc1OCC(=O)N1CCOCC1	.	/	.	.	.
CO[C@@H]1CN(C)C(=O)c2cc(NC(=O)NC(C)C)ccc2OC[C@@H](C)N(C)C[C@@H]1C	.	.	.	.	37.2	FGF22 binding-2=.;TSA no protein=.
SMILES	ERAP1 inh	DENV2 CPE	RAD52 inh	AF4-AF9 inh	FGF22 binding-1	others
O=C(C1CCC1)N1CC(=O)N2[C@H](CO)[C@@H](c3ccc(C#Cc4cccc(F)c4)cc3)[C@@H]2C1	.	.	.	.	/
OC[C@H]1[C@@H](c2ccc(-c3cccnc3)cc2)[C@@H]2CN(Cc3ccccn3)CCCCN12	.	.	.	.	1.5	FGF22 binding-2=.;TSA no protein=.
C[C@H](CO)N1C[C@H](C)[C@H](CN(C)Cc2ccc(-c3ccccc3)cc2)Oc2ccc(NC(=O)Cn3cnnn3)cc2CC1=O	.	.	.	.	.
CC(C)CCNC(=O)c1onc(CSc2ccc(F)c(F)c2)c1C(=O)NCCC(C)C	/	.	.	.	.
CO[C@@H](CN(C)S(=O)(=O)c1cccc(Cl)c1)[C@@H](C)CN([C@@H](C)CO)S(=O)(=O)c1cccc(Cl)c1	.	?	.	.	1.5	FGF22 binding-2=.;TSA no protein=.
C[C@H]1CN([C@@H](C)CO)C(=O)c2cc(C#Cc3ccncc3)cnc2O[C@@H]1CN(C)CC1CCCCC1	.	.	.	.	.
C[C@@H]1CN([C@H](C)CO)C(=O)Cc2cc(N(C)C)ccc2O[C@@H]1CN(C)Cc1ccc(Cl)c(Cl)c1	.	.	.	31	40	TSA no protein=.;Alpha interfer=.
COc1ccc(C2CC(=O)Oc3c(C(CCN4CCCC(C)C4)c4ccc(N(C)C)cc4)c(OC)cc(OC)c32)cc1 (stereo not drawn)	.	.	.	44	.	Alpha interfer=1.8µM
C[C@@H]1CN([C@@H](C)CO)C(=O)Cc2cc(NC(=O)C3CC3)ccc2O[C@H]1CN(C)S(=O)(=O)c1cccs1	.	.	.	.	.
C[C@H](CO)N1C[C@H](C)[C@H](CN(C)CC2CCCCC2)OCCCC[C@H](C)Oc2ccc(NC(=O)Nc3cccc4ccccc34)cc2C1=O	.	.	.	.	.

Screens: PubChem BioAssay, Broad Institute
